Consider 40 molecules from PubChem BioAssay (NCI).

The panel holds about 79,000 compounds, 15% with a hit somewhere; the sample as a whole holds those more often. Unmarked numbers belong to inactive results. The source made the active and inactive calls. Cut-off read from the data, not from the text of the source: active = growth inhibition above about 70%; inactive = the rest.

The nature of this test: NCI Yeast Anticancer Drug Screen. Data for the rad50 strain (AID 155).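 Note: 0% = growth of vehicle-only cultures of the same strain.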 Particulars: S. cerevisiae rad50 strain growth inhibition; at 50.0 µM; active compounds read high. How it is done:
Growth inhibition of yeast strains with defined genetic alterations is measured as a screen for potential anti-cancer activity. Selected strains with alterations in DNA damage repair or cell cycle control were exposed to compounds and growth inhibition was measured relative to vehicle treated controls. The strain used in this assay is rad50
`CNC(=O)c1ccc[n+](CC(=O)NCc2ccccc2)c1`: the growth inhibition was -1.8%.

As for `O=C(Cc1ccccc1)NNC(=O)Nc1ccccc1`, the growth inhibition was 4%.

On to `CSCCNC(=O)CS(=O)(=O)c1ccc(N)cc1`, for which the growth inhibition was -10.3%.

As for `COc1c(NC(=O)Nc2ccc(SC)cc2)cccc1[N+](=O)[O-]`, the growth inhibition was 2.35%.

`CC(O)C(C)(C)O` (stereo not given): the growth inhibition was 12.3%.

On to `CC1=C(C)CC2C(=O)c3c(O)ccc(O)c3C(=O)C2C1` (stereo not given), for which the growth inhibition was 28.9%.

Regarding `CC(C)c1ccc(N=Nc2ccc(N(C)C)cc2)cc1`, the growth inhibition was 4.2%.

Regarding `COc1ccc2nc(-c3ccccc3)cc(OCC(=O)O)c2c1`, the growth inhibition was -30.2%.

For the molecule `Cc1ccc(N(C(=O)Nc2ccc(F)c(Cl)c2)C2=NCC(C)S2)cc1` (stereo not given), the growth inhibition was -57.5%.

In the case of `NC(CCCCNC(=O)OCc1ccccc1)C(=O)OCc1ccccc1` (stereo not given), the growth inhibition was -15.2%.

For `CCCCC1C/C=C/C=C/C=C/C=C/C(OC2OC(C)C(O)C(N)C2O)CC2OC(O)(CC(O)CC3OC3/C=C/C(=O)O1)CC(O)C2C(=O)O` (stereo not given), the growth inhibition was 30.6%.

With `CN(CC1=C(O)C(=O)C(CN(C)Cc2c(O)ccc3ccccc23)=C(O)C1=O)Cc1c(O)ccc2ccccc12`, the growth inhibition was 30.7%.

With `CCOC(=O)CCC(C(=O)OCC)C(C)C(=O)OCC` (stereo not given), the growth inhibition was -25.4%.

`COc1ccc(C(=O)CCl)c(O)c1OC`: the growth inhibition was -4.95%.

Turning to `CCCC[n+]1cccc(C(=O)c2ccccc2)c1`, the growth inhibition is 15.7%.

Consider `CC1(C)CC(C2CC(C)(C)CC(C)(C)[C@H]2O)[C@@H](O)C(C)(C)C1` (stereo not given in full), for which the growth inhibition is -17.3%.

Take `C/C(C=C(C#N)C#N)=C\c1cccc(F)c1`: the growth inhibition was 55.7%.

As to `COc1ccc([N+](=O)[O-])c2c1CONC2c1c(CO)cnc(C)c1O` (stereo not given), the growth inhibition is 35.1%.

Turning to `CCCCCCCCCCCCCCCCN(O)C(=O)c1cnc[nH]1`, the growth inhibition is 29.8%.

On to `O=C1c2c(c3c4ccccc4[nH]c3c3[nH]c4ccccc4c23)C(=O)N1Cc1ccccc1`, for which the growth inhibition is -9.4%.

On to `Cc1ccc(NC(=O)OCCOc2ccccc2)cc1NC(=O)OCCOc1ccccc1`, for which the growth inhibition was 10.3%.

For the molecule `O=C(C[N+]12CC=C(CO)C1C(O)CC2)c1ccc(Br)cc1` (stereo not given), the growth inhibition was 5.55%.

Take `COc1ccc(/C=C/C(=O)C(C)(C)CN(C)CCN(C)C)cc1`: the growth inhibition is -36%.

Turning to `CC(O)C(O)C(O)C(=O)C=O` (stereo not given), the growth inhibition is 5.8%.

For the molecule `O=C(c1ccccc1)N1OCCC1Nc1ccc(Br)cc1` (stereo not given), the growth inhibition is -9.85%.

With `O=C(O)c1ccc(-c2ccc(O)cc2)cc1`, the growth inhibition is 10.8%.

On to `CCC(=O)c1ccc(F)cc1`, for which the growth inhibition was 10.2%.

For the molecule `CCSC1=C(C)N(C=NC(C)(C)C)CC1`, the growth inhibition was -3.7%.

`CSc1nnc(CF)c(=O)[nH]1`: the growth inhibition was -1.4%.

Regarding `CC(=O)NC1C(OC(C)C(=O)NC(C(=O)NC(CCC(=O)NCCCNC2c3ccccc3Nc3cccc([N+](=O)[O-])c32)C(N)=O)C(C)C)C(O)C(CO)OC1(C)OCc1ccccc1` (stereo not given), the growth inhibition is -29.1%.

As to `CC1(C)CC[C@]2(C(=O)O)[C@H](O)C[C@]3(C)C(=CC[C@@H]4[C@@]5(C)CC[C@H](OC6OC(C(=O)O)C(O)C(O)C6O)C(C)(C)[C@@H]5CC[C@]43C)[C@@H]2C1` (stereo not given in full), the growth inhibition was 93.8% (active).

With `C=C1C(c2ccccc2)C(c2ccccc2)=C(C)C(c2ccccc2)=CN1C(=O)c1ccccc1` (stereo not given), the growth inhibition is -3.05%.

For `Cc1ccc(NCC(O)CN2CCOCC2)cc1` (stereo not given), the growth inhibition is 34.2%.

As for `Fc1ccc(N2C(c3ccccc3)=N[C@@H](N3CCOCC3)[C@@H]2N2CCOCC2)cc1`, the growth inhibition is 21.4%.

On to `CC(C)(c1ccccc1)C(C)(C)c1nc(-c2ccccc2)cc(-c2ccccc2)n1`, for which the growth inhibition is -23.4%.

For the molecule `NC(=O)N1CCCCC1`, the growth inhibition is 7.2%.

As for `COc1ccccc1/C=C/C(=O)N1CCC2(CC1)C(=O)N(C)CN2c1ccccc1`, the growth inhibition is -16%.

For `COC(C(O)C(O)C(O)C(O)CO)n1cnc2cncnc21` (stereo not given), the growth inhibition is 4.05%.

As for `CN(C(=O)c1cccs1)C(=S)N1CCN(c2ccccn2)CC1`, the growth inhibition is -84.2%.

For `O=S1(=O)c2ccc(cc2)N=CC=Nc2ccc1cc2`, the growth inhibition was 5.25%.
